Bioassay records: PubChem, National Center for Advancing Translational Sciences (NCATS)
In the library only some 3.6% were active in any assay of this set; here they are far more common.
Nrf2 inh: inhibitors of Nrf2 signaling; A549 ARE-Fluc reporter, luciferase luminescence, 18-24 h; Potency, µM (highest dose often 46 µM), without a hit: top-dose activity change, negative = inhibition, hits mostly inhibitors; 360,000 tested, 2.1% active; AID 504444; further: on the % scale 0 is the no-effect control and ±100 the full control effect; nearly all actives have a fitted effect of over 60% in size
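In this cell-based qHTS, ARE-driven firefly luciferase in A549 cells reports Nrf2 activity; the luminescent signal after BugLite lysis is the measured value, with a prior CellTiter-Fluor read for cell health.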
Nrf2 ARE act: activates Nrf2 signaling; 410,000 tested, 0.31% active; Potency, µM (top dose mostly 46.1 µM), without a hit: top-dose activation, hits mostly activators; AREc32 ARE-luciferase reporter (MCF7-derived line), luminescence, 24 h; further: % of control where 0% means no effect; nearly all actives have a fitted effect of over 65% in size
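ARE activation measured as luciferase luminescence (Steady-Glo, 30 min RT) in AREc32_Fluc cells after 24 hr compound exposure at 37 deg C, 5% CO2; cells seeded overnight at 1000/well in OPTI-MEM, 5% FBS.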
A549 tox: counter-screen for Nrf2 inhibitors: cytotoxicity in A549 cells; AID 504648; 390,000 tested, 0.16% active; Potency, µM (top dose mostly 46 µM), for inactives: at the top dose activity change, negative = cytotoxicity, usual class: inhibitors; A549 ARE-Fluc cells, CellTiter-Fluor viability, 18-24 h; further: on the % scale 0 is the no-effect control and ±100 the full control effect
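Cytotoxicity counterscreen: CellTiter-Fluor fluorescence was measured in A549 ARE_Fluc cells after 18-24 h of compound exposure in a concentration series. The subsequent BugLite luminescent read reports ARE-luciferase activity.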
TGFb SMAD3 inh: blocks TGF-b signaling; HepG2 CAGA-GFP TGF-b/SMAD3 reporter, GFP fluorescence, 18 h; TGF-beta stimulated, 500 pg/mL final; Potency, µM (top dose mostly 46.1 µM), without a hit: at the top dose activity, negative = inhibition, usual class: inhibitors; 410,000 tested, 1.2% active; further: on the % scale 0 is the no-effect control and ±100 the full control effect; nearly all actives have a fitted effect of over 65% in size
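Inhibition of TGF-beta-driven CAGA-GFP reporter expression in HEPG2 cells is measured by cellular GFP fluorescence after 18 h stimulation with 500 pg/mL recombinant TGF-beta in 1% FBS medium at 37 degrees C.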
HepG2 viability: counter-screen for TGF-b inhibitors: cytotoxicity in HepG2 cells | Potency, µM (doses to about 46.1 µM), for inactives: top-dose activity change, negative = cytotoxicity, actives largely listed as cytotoxic | 410,000 tested, 0.76% active | HepG2 CAGA-GFP viability, ATP luminescence, 18 h
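CellTiter-Glo luminescence gave cytotoxicity after 18 hours at 37 degrees C. The cells were HepG2 CAGA-GFP in 1% FBS DMEM, stimulated with 500 pg/mL TGF-beta after compound addition. %Activity was normalised to no-cell wells (complete cell-killing) and DMSO (no toxicity), and curves were fitted and classified.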
* = called active by the depositor; ? = inconclusive; . = no result given; ! = not confirmed by another sample; [ ] = remark or other dose. The call rests on the fitted dose curve; in most records, active means well fitted curve in the direction sought with a large enough effect; inconclusive means small, poorly fitted or top-dose-only effect, or another doubt; inactive means no such curve, though single readings can be large; an effect the other way counts as inactive or inconclusive. Potency means the concentration at half of the fitted maximal effect.

SMILES	Nrf2 inh	Nrf2 ARE act	A549 tox	TGFb SMAD3 inh	HepG2 viability
Cc1sc(NC(=O)Cn2c(=O)oc3ccccc32)nc1-c1ccc(Cl)cc1	?	0%	-1%	?	-53%
Fc1ccc([C@@H]2CCNC[C@H]2COc2ccc3c(c2)OCO3)cc1	-3%	-4%	?	?	11µM*!
CCS(=O)(=O)CCSP(=O)(OC)OC	11%	-1%	1%	0%	-32%
COC(=O)C1=C(c2ccccc2OCc2ccccc2)C[C@@H]2CC[C@H]1N2C(=O)NCc1cccc(C(F)(F)F)c1	16µM*	-1%	-16%	-27%	-15%
CCCCOC(=O)c1ccccc1C(=O)OCc1ccccc1	-4%	-1%	1%	2%	-3%
Cc1ccc(C(=O)NC2CC3CCC(C2)N3)cc1 (stereo not given)	1%	0%	6%	-14%	-2%
CCC(=O)c1ccc(OCC(=O)N2CCN(CC(=O)Nc3ccccc3C(F)(F)F)CC2)cc1	16µM*	4%	-21%	2%	-5%
CCOc1cccc(CC(=O)NCc2ccc3c(c2)CCN3C(=O)c2cccc(C)c2)c1OCC	21µM*	0%	-22%	?	-12%
Cn1nc(-c2ccc(OCC(=O)N3CCN(Cc4ccccc4)CC3)cc2)c2ccccc2c1=O	18µM*	3%	?	-19%	-26%
CC(=O)[C@H]1CCC2C3CC[C@H]4C[C@@H](O)CC[C@]4(C)C3CC[C@@]21C (stereo not given in full)	11%	0%	11%	-3%	-3%
CN(C)[C@@H]1C(=O)C(C(N)=O)=C(O)[C@@]2(O)C(=O)C3=C(O)c4c(O)ccc(Cl)c4[C@@](C)(O)C3C[C@@H]12 (stereo not given in full)	23µM*	-1%	?	3%	-9%
Cc1ccc(N2CCN(C(=O)C3CCC(CNS(=O)(=O)c4ccc(Br)s4)CC3)CC2C)cc1 (stereo not given)	9.2µM*	4%	1%	-29%	-25%
COc1ccc(Nc2cc(C)c3cc(NC(=O)c4ccccc4Cl)ccc3n2)cc1	26µM*	0%	-8%	0%	-21%
CCCCn1c(O)c(C(C)=NCCCn2ccnc2)c(=O)[nH]c1=O	-1%	-1%	0%	0%	16%
CN(C)c1ccc(CN2CCc3nc(N4CCN(c5ccccn5)CC4)ncc3C2)cc1	.	-1%	-27%	8.9µM*	-32%
COc1ccc(Nc2nc(N)nc(CSc3nc4ccccc4s3)n2)cc1	21µM*	-3%	-6%	?	-37%
O=c1c2ccccc2nc(Cc2ccccc2)n1-c1ccccc1O	-3%	2%	-3%	-11%	-14%
CN(C(=O)Oc1ccc([N+](=O)[O-])cc1)c1ccccc1	19%	2%	1%	-3%	24%
COc1ccc(OC)c(NC(=O)CCNS(=O)(=O)c2ccc3c(c2)oc(=O)n3C)c1	1%	0%	0%	12%	1%
COC(=O)C1=C(c2ccc3ccccc3c2)C[C@@H]2CC[C@H]1N2C	14%	0%	-1%	4%	-1%
O=C(Nc1ccc(OC(F)(F)F)cc1)Oc1ccccc1N1CCCCC1	12%	7%	-2%	13µM*	-102%
O=c1[nH]c(=S)n(-c2ccccc2Cl)c(O)c1C=NCCN1CCNCC1	2%	-2%	2%	16%	10%
CNC(=S)N1CC2CC(C1)c1cccc(=O)n1C2 (stereo not given)	-2%	0%	1%	0%	-5%
CCOc1cccc(=NC2CCCCC2)c2c(C)n(C)c(C)c12	16µM*	7%	?	10µM*	-10%
CC(C)(C)c1ccc(C(=O)Nc2ccc3nc(SCC(=O)N4CCCC4)sc3c2)cc1	15µM*	-3%	?	?	-21%
SMILES	Nrf2 inh	Nrf2 ARE act	A549 tox	TGFb SMAD3 inh	HepG2 viability
O=C(CSC1c2ccccc2-c2ccccc21)N/N=C/c1ccc(C(=O)O)cc1	1%	0%	-3%	5%	1%
Cc1cc(C)cc(N2C(=O)NC(=O)/C(=C\C=C\c3ccco3)C2=O)c1	?	?	?	?	-6%
Cc1ccccc1C(=O)Nc1ccc2nc(SCC(=O)N(C)c3ccccc3)sc2c1	?	1%	-13%	?	-23%
O=C1NC(=O)N(c2ccccc2)C(=O)/C1=C\C=C\c1ccccc1	-10%	14%	-17%	7.1µM*	-49%
CN(C)C1C(=O)C(C(N)=O)=C(O)C2(O)C(=O)C3=C(O)c4c(O)cccc4C(C)(O)C3CC12 (stereo not given)	3%	0%	-15%	2%	3%
CC(N=Cc1c(O)n(C2CC2)c(=S)[nH]c1=O)c1ccccc1 (stereo not given)	-12%	-1%	-7%	7%	-22%
CCC(=NCCO)c1c(O)n(C2CCCCC2)c(=O)[nH]c1=O	0%	1%	-5%	28%	1%
CN(CC1COc2ccccc2O1)c1nc(-c2cccnc2)nc2ccccc12 (stereo not given)	?	5%	?	?	5µM*
CCOC(=O)c1ccc(N2C(=O)c3n[nH]c(-c4cccs4)c3C2c2ccc(OC)cc2OC)cc1 (stereo not given)	?	-1%	-20%	5µM*	-23%
CN1CCC(N(C)c2nc(-c3ccc([N+](=O)[O-])cc3)nc3ccccc23)CC1	-23%	-1%	-4%	?	-123%
Cc1ccc2c(c1)c(C1=c3ccccc3=NC1=O)c(O)n2C	?	11µM*	4%	-18%	-16%
C=CCn1c(O)c(C(C)=NCc2ccc3c(c2)OCO3)c(=O)[nH]c1=O	21µM*	3%	3%	-3%	-126%
O=Cc1cn(Cc2ccc([N+](=O)[O-])cc2)c2ccccc12	-7%	3%	-3%	2.2µM*	-3%
N#CC1c2ccccc2-n2nncc2CN1Cc1cc(Cl)cc(Cl)c1 (stereo not given)	9%	-2%	-1%	?	10µM*
COC(=O)C1=C(c2ccccc2OCc2ccccc2)C[C@@H]2CC[C@H]1N2C(=O)NCc1ccccc1	?	2%	3%	?	-3%
Cc1ccc(-c2cc(-c3ccccc3)cc(-c3ccccc3)[n+]2-c2ccccc2)cc1	18µM*	-3%	?	5.6µM*	-65%
C=C1C(=O)OC2CC3(C)OC3CCC(C)=CC(OC(C)=O)C12 (stereo not given)	?	-3%	-15%	18µM*	-100%
Cn1ncnc2c(=O)n(C)c(=O)nc1-2	0.18µM*	-5%	0.46µM*	0.11µM*	0.2µM*
C=CC[C@@H](CC/C=C/C=C/CC/C=C\[C@@H]1CSC([C@@H]2C[C@@H]2C)=N1)OC	?	?	-4%	14µM*	-59%
